Beta apoptosis: blocks beta cell apoptosis; INS-1E cytokine-induced death, ATP luminescence, 48 h; percent of positive-control rescue, neutral wells zero; protection from apoptosis, % (concentration not given with the values); 300,000 compounds, 0.8% hits; AID 435005;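 active = Every replicate reaches about 75%, or at least half do and their mean reaches it too, limit read from the data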;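 also: 0% = cytokine-treated negative control wells and 100% = positive control rescue; higher means more ATP so stronger rescue from cytokine killing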
PAX8 reporter: inhibitors of PAX8 transcriptional activity in RMG-I cells | RMG-I TPO-luciferase reporter, SteadyGlo, 24 h | inhibition, % at 12.6 µM | 360,000 compounds, 1.2% hits | AID 652154;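 active = mean replicate inhibition at least 60% with every replicate also reaching 60%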;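 also: luciferase light reporting Pax8 driven TPO promoter activity; plate controls were median of neutral control wells for no effect and mitoxantrone controls for full effect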
Shn3 3UTR inh: inhibitors of Schnurri-3 3'UTR reporter in osteoblasts. Clone20 osteoblast Shn3 3'UTR firefly luciferase, 24 h. inhibition, % at 12.5 µM. 360,000 compounds, 0.52% hits. AID 588674;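 active = mean inhibition of at least 75% with every replicate also reaching 75%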;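 also: 0% = median of neutral control wells and 100% = pilot-screen positive control compound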
CSC inhib: cancer stem cell inhibition; AID 2717; inhibition, % at 7.5 µM; cancer stem cell-like cells viability, luminescence; 300,000 compounds, 1.1% hits; in the data active = inhibition above about 75%; tested in HMLE shEcad cells
Gli-Sufu block: blocks Gli-Sufu signaling in a luciferase reporter; 340,000 compounds, 0.74% hits; AID 588413; inhibition, % at 5 µM; Sufu-KO-LIGHT fibroblasts, Gli luciferase reporter luminescence;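 active = inhibition above about 55%, limit read from the data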;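 also: 0% = DMSO-treated cells and 100% = wells with medium but no cells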
Mdm2 MdmX PPI: disrupts the human Mdm2-MdmX interaction | inhibition, % at 8 µM | O15151+Q00987 | SaOS-2 split-luciferase Mdm2/MdmX complementation, luminescence | 330,000 compounds, 3% hits | AID 485346;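 active = inhibition of at least 50% at 8 µM in the primary screen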
Target sequence (O15151 whole entry, looked up): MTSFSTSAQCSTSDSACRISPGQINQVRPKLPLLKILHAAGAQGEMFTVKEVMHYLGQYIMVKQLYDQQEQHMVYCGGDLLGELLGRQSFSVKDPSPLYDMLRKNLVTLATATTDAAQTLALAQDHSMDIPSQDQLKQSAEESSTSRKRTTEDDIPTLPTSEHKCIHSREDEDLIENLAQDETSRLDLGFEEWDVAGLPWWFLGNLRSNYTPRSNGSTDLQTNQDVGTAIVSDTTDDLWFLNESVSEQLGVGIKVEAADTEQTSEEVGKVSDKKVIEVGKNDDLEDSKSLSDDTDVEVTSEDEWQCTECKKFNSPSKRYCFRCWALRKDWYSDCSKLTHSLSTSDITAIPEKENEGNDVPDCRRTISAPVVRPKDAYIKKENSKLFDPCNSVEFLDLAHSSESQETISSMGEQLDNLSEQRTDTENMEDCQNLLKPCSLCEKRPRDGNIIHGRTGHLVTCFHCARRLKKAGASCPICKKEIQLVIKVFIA
Target sequence (Q00987 whole entry, looked up): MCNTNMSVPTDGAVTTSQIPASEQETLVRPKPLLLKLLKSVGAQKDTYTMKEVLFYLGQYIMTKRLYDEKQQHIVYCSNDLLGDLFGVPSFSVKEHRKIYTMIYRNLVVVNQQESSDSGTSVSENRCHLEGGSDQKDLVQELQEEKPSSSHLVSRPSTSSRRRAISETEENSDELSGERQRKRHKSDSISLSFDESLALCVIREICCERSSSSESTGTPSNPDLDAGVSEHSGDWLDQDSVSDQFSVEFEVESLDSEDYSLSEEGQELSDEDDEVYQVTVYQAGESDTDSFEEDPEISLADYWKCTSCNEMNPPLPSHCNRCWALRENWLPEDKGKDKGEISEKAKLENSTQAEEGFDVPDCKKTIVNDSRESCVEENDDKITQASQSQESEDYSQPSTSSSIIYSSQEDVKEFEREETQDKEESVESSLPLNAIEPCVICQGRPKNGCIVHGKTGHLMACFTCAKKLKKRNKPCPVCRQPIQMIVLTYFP
Active calls of the source: *; / = no result shown. This is a sample that favours compounds with a hit; in the whole collection about 4% have one here.

SMILES | Beta apoptosis | PAX8 reporter | Shn3 3UTR inh | CSC inhib | Gli-Sufu block | Mdm2 MdmX PPI
C[C@H](CO)N1C[C@H](C)[C@@H](CN(C)Cc2ccc(Cl)c(Cl)c2)OCCCC[C@H](C)Oc2ccc(NS(=O)(=O)c3ccc(Cl)cc3)cc2C1=O | / | 100.9* | / | / | / | /
Cc1ccc([N+](=O)[O-])cc1S(=O)(=O)Nc1cccc(S(=O)(=O)Nc2ccccc2C(=O)O)c1 | -3.3 | -12.4 | -1.1 | -7.6 | -16.8 | 16.1
COc1ccc(NC(=O)c2ccc([N+](=O)[O-])o2)cc1 | / | 76.3* | 9.1 | 48.3 | 0.0 | 21.4
Cc1noc(C)c1NC(=O)Nc1ccc2c(c1)CC(=O)N([C@H](C)CO)C[C@H](C)[C@H](CN(C)Cc1ccccc1)O2 | / | -30.3 | / | / | / | /
Cc1ccccc1N1CCN(C(=O)c2ccc(Oc3ccc(C(F)(F)F)cn3)cc2)CC1 | 4.3 | / | 12.3 | 87.3* | 1.9 | 13.7
CNC(CC(=O)c1ccc([N+](=O)[O-])cc1)C(Cl)(Cl)Cl (stereo not drawn) | 4.0 | / | 38.4 | 75.9* | -8.5 | /
COCc1nnc(NC(=O)CCS(=O)(=O)c2ccccc2)s1 | -24.1 | 66.5* | -3.9 | -3.6 | 11.7 | 4.4
C[C@H]1CCCCO[C@H](CN(C)C(=O)NC2CCCCC2)[C@@H](C)CN([C@@H](C)CO)C(=O)c2cc(NS(=O)(=O)c3ccc(Cl)cc3)ccc2O1 | / | 71.2* | / | / | / | /
COc1ccc(S[C@@H](CCN2CC[C@H](NC(=O)OCc3ccccc3)CCC2=O)c2ccccc2)cc1 | 3.4 | 24.4 | 16.4 | 82.4* | 25.2 | 17.3
O=C(c1cnccn1)N1CC(=O)N2[C@H](CO)[C@H](c3ccc(C#CCc4ccccc4)cc3)[C@H]2C1 | / | 50.4 | / | / | / | /
CNC(=O)/C(C#N)=C/c1cn(CC(=O)NCc2ccco2)c2ccccc12 | 0.5 | -3.4 | 4.3 | 6.4 | -5.5 | 14.8
CCNC(=S)Nc1ccc(Oc2ccccc2)cc1 | -5.2 | 16.7 | -18.5 | -20.4 | -5.7 | 1.4
CC(C)c1ccc(-n2c(-c3ccccc3)c[n+]3c2CCc2ccccc2-3)cc1 | / | 89.6* | 81.5 | / | 85.3* | /
C[C@H]1CCCCO[C@@H](CN(C)C(=O)NC2CCCCC2)[C@@H](C)CN([C@@H](C)CO)C(=O)c2cc(NC(=O)Nc3ccc(C(F)(F)F)cc3)ccc2O1 | / | 87.9* | / | / | / | /
Cc1nc(NC(=O)c2ccco2)sc1-c1csc(Nc2ccc(Cl)cc2Cl)n1 | 10.6 | 19.7 | -17.0 | 56.5 | 10.6 | 29.9
O=C(NCC[C@H]1CC[C@@H](NS(=O)(=O)c2cccc(F)c2)[C@H](CO)O1)c1cnccn1 | / | -13.7 | / | / | / | /
CC(C)NC(=O)N(C)C[C@H]1Oc2ccc(NS(C)(=O)=O)cc2CC(=O)N([C@H](C)CO)C[C@@H]1C | / | -3.2 | / | / | / | /
CCOC(=O)C1CCCN(C(=O)Cn2sc3nc(C)cc(C)c3c2=O)C1 (stereo not drawn) | 3.8 | / | 97.3* | 6.7 | -4.8 | -18.0
O=C(CCS(=O)(=O)c1ccccc1)Nc1ncc([N+](=O)[O-])s1 | -24.4 | 78.2* | -4.7 | 17.4 | -4.8 | 35.9
COc1ccc(CN2CCN(CCSc3ccc(C)cc3)CC2)c(OC)c1OC | 123.0* | 23.8 | 8.0 | 36.2 | 31.9 | 11.9
COc1ccc(N2CCN(C(=O)COC(=O)CCc3ccccc3)CC2)cc1 | -3.0 | 76.9* | 3.4 | -7.9 | 2.1 | 11.7
C[C@@H]1CN([C@@H](C)CO)S(=O)(=O)c2ccc(/C=C/c3ccccc3)cc2O[C@@H]1CN(C)C(=O)c1ccccc1 | / | 53.0 | / | / | / | /
CCCSc1nnc(CSc2nc3ccccc3s2)n1-c1ccccc1 | 44.4 | / | 87.3* | 85.6* | 11.3 | 6.7
Cc1ccc(S(=O)(=O)Nc2ccc3c(c2)C(=O)N([C@@H](C)CO)C[C@@H](C)[C@H](CN(C)CC2CCCCC2)O3)cc1 | / | 0.9 | / | / | / | /
CC(=O)N[C@@H]1CC[C@H](CCNC(=O)Nc2ccc(C(F)(F)F)cc2)O[C@@H]1CO | / | -0.7 | / | / | / | /
SMILES | Beta apoptosis | PAX8 reporter | Shn3 3UTR inh | CSC inhib | Gli-Sufu block | Mdm2 MdmX PPI
Cn1c(=O)cc(OCCCC(=O)NCc2ccccn2)c2ccccc21 | -3.6 | 16.8 | -26.8 | -17.6 | 2.3 | 17.3
CN(C)C(=O)c1ccc(-c2ccc([C@H]3[C@H](CO)N4CCCCN(CC5CC5)C[C@@H]34)cc2)cc1 | / | -25.4 | / | / | / | /
O=C(C[C@@H]1C[C@@H]2c3cc(NS(=O)(=O)c4ccc(F)cc4)ccc3O[C@@H]2[C@@H](CO)O1)NCc1ccc(Oc2ccccc2)cc1 | / | 106.5* | / | / | / | /
COc1ccc(S(=O)(=O)Nc2cc(SCC(=O)O)c(O)c3ccccc23)cc1 | 93.7* | -13.5 | 12.9 | 36.9 | 22.7 | 19.5
COCC(=O)Nc1ccc2c(c1)OC[C@H](C)N(CCc1ccccc1)C[C@@H](C)[C@@H](OC)CN(C)C2=O | / | -6.4 | / | / | / | /
C[C@@H]1CCCCO[C@H](CN(C)Cc2ccc(C(F)(F)F)cc2)[C@H](C)CN([C@H](C)CO)C(=O)c2cc(NS(=O)(=O)c3ccc(Cl)cc3)ccc2O1 | / | 98.6* | / | / | / | /
O=C(NNC(=O)c1cc(Cl)ccc1O)c1ccc(NS(=O)(=O)c2cccs2)cc1 | / | 13.0 | -1.1 | 95.3* | -4.6 | 26.3
CS(=O)(=O)Nc1ccc2c(c1)[C@@H]1C[C@H](CC(=O)NCc3ccc(Oc4ccccc4)cc3)O[C@@H](CO)[C@@H]1O2 | / | 85.0* | / | / | / | /
C=CCn1c(SC(F)F)nc2scc(-c3ccco3)c2c1=O | 5.2 | 82.0* | -23.5 | 40.3 | 1.7 | 46.4
CN(CC(=O)Nc1ccccc1Oc1ccccc1)Cc1ccccc1F | -6.9 | 12.3 | 9.7 | 91.4* | 14.9 | 8.0
COc1ccc(-c2cc(C)no2)cc1S(=O)(=O)N(C)c1cccc(C)c1 | -5.2 | 6.6 | 7.1 | -2.6 | 8.0 | 8.7
CCN(c1ccccc1)S(=O)(=O)c1ccc(Cl)c(NC(=O)COC(=O)c2cc(O)c3ccccc3c2O)c1 | 79.2* | / | / | 103.4* | / | 17.5
CCOC(=O)C1=C(O)/C(=C/c2ccc(-c3ccccc3C(=O)O)o2)SC1=Nc1ccc(C)cc1 | / | 10.6 | / | / | 1.7 | /
Cc1ccc(-c2csc3ncnc(N4CCc5ccccc5C4)c23)cc1 | 9.0 | 10.4 | 30.0 | 17.3 | 7.7 | 24.5
COc1cccc(S(=O)(=O)N2CCCCN3[C@H](CO)[C@H](c4ccc(C#CC(C)C)cc4)[C@@H]3C2)c1 | / | 71.2* | / | / | / | /
CCCCN1CC(COCc2ccccc2)Oc2cccc(Oc3ccc(C)cc3)c2S1(=O)=O (stereo not drawn) | / | 8.4 | 86.6* | / | -16.1 | /
Cc1nnc(N/N=C/c2cccc(C(F)(F)F)c2)n1N | 4.3 | 108.1* | -23.7 | 2.8 | 16.0 | 5.3
C[C@@H]1CN([C@H](C)CO)C(=O)c2cc(NC(=O)c3ccccc3)ccc2O[C@@H](C)CCCCO[C@H]1CN(C)Cc1ccncc1 | / | 2.0 | / | / | / | /
CCCOC(=O)c1ccc(Oc2cn[nH]c2-c2ccc(OC)cc2O)cc1 | 0.6 | / | 43.8 | 103.7* | -6.2 | 8.8
COCCN(C(=O)Cc1cccs1)C(C(=O)NCc1ccc(OC)cc1)c1ccc(OC)cc1 (stereo not drawn) | / | / | 15.6 | / | 3.7 | -4.5
COc1ccccc1NC(=O)N[C@H]1C=C[C@@H](CC(=O)N[C@H](C)c2ccccc2)O[C@H]1CO | / | 8.5 | / | / | / | /
Nc1c(C(=O)Nc2ccc3c(c2)OCCO3)nnn1Cc1cccc(Br)c1 | 1.5 | -179.1 | -68.1 | 77.0* | -62.3 | -75.1
Cc1cccc(-n2c(C)cc(/C=N/n3cnnc3)c2C)c1 | 110.6* | / | 14.8 | -7.7 | 5.1 | -3.1
CCC(=O)N[C@@H]1CC[C@H](CCNC(=O)Nc2ccc(F)cc2)O[C@H]1CO | / | -13.0 | / | / | / | /
COc1cccc(CN(C)C[C@@H]2OCc3ccccc3-c3c(n(C)c4ccccc34)C(=O)N([C@H](C)CO)C[C@H]2C)c1 | / | 18.7 | / | / | / | /

Bioassay records (PubChem BioAssay)
